# The sample as a whole holds a higher share of the strongest signals than the screen did.
# Columns and labels:
# Assay in all cases: glycan array binding signal (z-score within array); higher = stronger binding
# Conditions in all cases: glycan notation: IUPAC condensed, linker removed
# [1] = target: Gal(b1-4)GlcNAc(b1-3)[Fuc(a1-3)GlcNAc(b1-6)]Gal(b1-4)Glc
# How it was run: (§1)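 The Consortium for Functional Glycomics database supplied 3228 glycan arrays, of which those lacking an available protein sequence were dropped. The binding signal, a within-array Z-score, was averaged across arrays of the same protein sequence and across linkers. Negative scores can be read as non-binding.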
# Gal3S(b1-4)Glc = target: Gal3S(b1-4)Glc
# How it was run: as §1
# Gal4S6S(b1-4)GlcNAc = target: Gal4S6S(b1-4)GlcNAc
# How it was run: as §1
# [2] = target: GalNAc(b1-3)Gal(a1-4)Gal(b1-4)GlcNAc
# How it was run: as §1
# GalNAc3S(b1-4)GlcNAc = target: GalNAc3S(b1-4)GlcNAc
# How it was run: as §1
# [3] = target: GlcNAc(a1-4)Gal(b1-4)GlcNAc(b1-3)Gal(b1-4)Glc
# How it was run: as §1
# [4] = target: GlcNAc(a1-6)Gal(b1-4)GlcNAc
# How it was run: as §1
# [5] = target: GlcNAc(b1-2)[GlcNAc(b1-4)]Man(a1-3)[GlcNAc(b1-4)][GlcNAc(b1-2)[GlcNAc(b1-6)]Man(a1-6)]Man(b1-4)GlcNAc(b1-4)GlcNAc
# How it was run: as §1
# [6] = target: GlcNAc(b1-3)Gal(b1-4)GlcNAc(b1-2)Man(a1-3)[GlcNAc(b1-3)Gal(b1-4)GlcNAc(b1-2)Man(a1-6)]Man(b1-4)GlcNAc(b1-4)[Fuc(a1-6)]GlcNAc
# How it was run: as §1
# [7] = target: GlcNAc(b1-3)Gal(b1-4)GlcNAc(b1-3)Gal(b1-4)GlcNAc(b1-3)GalNAc
# How it was run: as §1
# Man(a1-6)Man = target: Man(a1-6)Man
# How it was run: as §1
# Man(b1-4)GlcNAc = target: Man(b1-4)GlcNAc
# How it was run: as §1
# Neu5Ac(a2-3)Gal = target: Neu5Ac(a2-3)Gal
# How it was run: as §1
# [8] = target: Neu5Ac(a2-3)Gal(b1-3)GalNAc(b1-4)[Neu5Ac(a2-3)]Gal(b1-4)Glc
# How it was run: as §1
# [9] = target: Neu5Ac(a2-3)Gal(b1-3)GalNAc(b1-4)[Neu5Ac(a2-8)Neu5Ac(a2-3)]Gal(b1-4)Glc
# How it was run: as §1
# [10] = target: Neu5Ac(a2-3)Gal(b1-3)GlcNAc(b1-2)Man(a1-3)[Neu5Ac(a2-3)Gal(b1-3)GlcNAc(b1-2)Man(a1-6)]Man(b1-4)GlcNAc(b1-4)GlcNAc
# How it was run: as §1
# [11] = target: Neu5Ac(a2-3)Gal(b1-4)GlcNAc(b1-6)[Neu5Ac(a2-3)Gal(b1-3)]GalNAc
# How it was run: as §1
# [12] = target: Neu5Ac(a2-3)[Neu5Ac(a2-6)]GalNAc
# How it was run: as §1
# [13] = target: Neu5Ac(a2-6)Gal(b1-4)GlcNAc(b1-2)Man
# How it was run: as §1
# [14] = target: Neu5Ac(a2-6)Gal(b1-4)GlcNAc(b1-2)Man(a1-6)[Man(a1-3)]Man(b1-4)GlcNAc(b1-4)GlcNAc
# How it was run: as §1
# [15] = target: Neu5Ac(a2-6)Gal(b1-4)GlcNAc(b1-3)Gal(b1-4)GlcNAc(b1-2)Man(a1-3)[Neu5Ac(a2-6)Gal(b1-4)GlcNAc(b1-3)Gal(b1-4)GlcNAc(b1-2)Man(a1-6)]GalNAc
# How it was run: as §1
# [16] = target: Neu5Ac(a2-6)GlcNAc(b1-4)GlcNAc
# How it was run: as §1
# [17] = target: Neu5Ac(a2-6)GlcNAc(b1-4)GlcNAc(b1-4)GlcNAc
# How it was run: as §1
# [18] = target: Neu5Ac(a2-8)Neu5Ac(a2-3)Gal(b1-4)GlcNAc
# How it was run: as §1
# [19] = target: Neu5Ac(a2-8)Neu5Ac(a2-8)Neu5Ac(a2-8)Neu5Ac(a2-3)[GalNAc(b1-4)]Gal(b1-4)Glc
# How it was run: as §1
# [20] = target: Neu5Ac9Ac(a2-3)Gal(b1-4)GlcNAc
# How it was run: as §1
# Neu5Gc(a2-6)GalNAc = target: Neu5Gc(a2-6)GalNAc
# How it was run: as §1
# [21] = target: Neu5Gc(a2-8)Neu5Gc(a2-3)Gal(b1-4)GlcNAc
# How it was run: as §1
binder,measurement,setting,value
"Awp3 (Candida glabrata), B4UN32 (protein) MISFVTLLAILGLLSISWADQTVRSVAGDQRVTDPVIVGDNSILDYYGGSNYDFSNNFEIGRGTLYIGKESYFSSFQSAPTDVPNSFHLLIKNTNNLQNNGQFIIENIKRHANQCSNSSIQVFPINFQNDGEFEIISGGVEGRCCLPTSVIAPQNFLNNGKFYYKVLTDTGSIYSGSCMQNVDIGASTTTTVNNNLWEFTGSINAQINGAVSGAAQINLDGSNMFVNANTFSGQVVNLINGGSFLQTSDPLSNIVVINGLGTSDTGVTSIAVKGKGKSFTYNPSSGIVKLTTVEGKTYAYQIGCGYNTKKFITNNDSGASYESADNFFVLTYSEPYSPQTCQLENSSIFSSNFISTSTSSSSSSSSASSLPSSMSSSLPSSLSSSLSSSLSSSMSSSMSSLFIIPPPYTTTRSSGSSIIDTEIVSFYSTTDSPGHTITGTTTTTLYGPHTHSSVSTPSSSSESSTTSNSSIESSSLPHTSVSSTPESSITPSSNTISSSPTSDFSSVQSSSIMESSSVVASSSVINSSSIVDSSSSSASSLPSSMSSSLSSSMSSSLPSSMSSSLSSSLSSSLSSSMSSSMSSLFIIPPPYTTTRSSGSSIIDTEIVSFYSTTDSPGHTITGTTTTTLYGPHTHSSVSTPSSSSESSTTSNSSIESSSLPHTSVSSTPESSITPSSNTISSSPTSDFSSVQSSSIMESSSVVASSSVINSSSIVDSSSSSASSLPSSMPSSLPSSMSSSLSSSMSSSLSSSLSSSLSSSMSSSMSSLFIIPPPYTTTRSSGSSIIDTEIVSFYSTTDSPGHTITGTTTTTLYGPHTHSSVSTPSSSSESSTTSNSSIESSSLPHTSVSSTPESSITPSSNTISSSPTSDFSSVQSSSIMESSSVVASSSATQSSSVINSSSIVDSSSSSASSLPSSMPSSLPSSLSSSLSSSLSSSMSSSMSSLFIIPPPYTTTRSSGSSIIDTEIVSFYSTTDSPGHTITGTTTTTLYESSIYSSSSSTIQESELSNTSRTTMTSNSSVSISSTSSRSSFSNTKSSTIVISQSASLPDSKTDIILSTSSNIGYSSRSLLSDLGTSISDSDIHHSVLHSTESYSSNESGTNPFTSIASLSNFIPESSSHTSTALGSENSVISSDILTTMSHPVATNSGDKPTTPKRSEQVSTTMTSSGPTPDTSSFDTDGMSAYSRPEFTTNSLEVNKSSTSQLGNNKQTFSNLQLESTRPHSENEVDNNTRLLQSIQQSSTYGTNNVNPLSPTGSISIPLTEDGQGDNNNWNSPATNDLCTQISFNLTATTITVTDRITITDSIHDISSEVITSYIYQTIVDQKTVTQTVDGKSLANKMSSIPKPSSRSLIQPQPPVAIELQEGAASTSRVSLVSLFISIILVLL",glycan array binding signal (z-score),[1],-0.665
same,glycan array binding signal (z-score),Gal3S(b1-4)Glc,-0.288
same,glycan array binding signal (z-score),Gal4S6S(b1-4)GlcNAc,0.372
same,glycan array binding signal (z-score),[2],0.048
same,glycan array binding signal (z-score),GalNAc3S(b1-4)GlcNAc,3.17
same,glycan array binding signal (z-score),[3],-0.466
same,glycan array binding signal (z-score),[4],-0.59
same,glycan array binding signal (z-score),[5],-1.54
same,glycan array binding signal (z-score),[6],2.04
same,glycan array binding signal (z-score),[7],0.914
same,glycan array binding signal (z-score),Man(a1-6)Man,0.889
same,glycan array binding signal (z-score),Man(b1-4)GlcNAc,0.34
same,glycan array binding signal (z-score),Neu5Ac(a2-3)Gal,-1.36
same,glycan array binding signal (z-score),[8],-0.398
same,glycan array binding signal (z-score),[9],-0.714
same,glycan array binding signal (z-score),[10],0.813
same,glycan array binding signal (z-score),[11],-2.35
same,glycan array binding signal (z-score),[12],-0.108
same,glycan array binding signal (z-score),[13],-0.199
same,glycan array binding signal (z-score),[14],0.591
same,glycan array binding signal (z-score),[15],3.08
same,glycan array binding signal (z-score),[16],2.86
same,glycan array binding signal (z-score),[17],2.42
same,glycan array binding signal (z-score),[18],-1.76
same,glycan array binding signal (z-score),[19],1.87
same,glycan array binding signal (z-score),[20],-0.226
same,glycan array binding signal (z-score),Neu5Gc(a2-6)GalNAc,-0.186
same,glycan array binding signal (z-score),[21],0.721
